Sampled rows, rich in hits. Any-hit rate of the full collection: about 3.5%.
14-3-3 Bad PPI = disrupts binding of bovine 14-3-3 zeta to phospho-Bad peptide; P63103; TR-FRET 14-3-3zeta/Dy647-pBad peptide displacement, 1 h; inhibition, % at 21.7 µM; 220,000 compounds, 0.71% hits; AID 781;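 active = inhibition above about 70%, limit read from the data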
Mcl-1 Bim block = inhibitors of Bim-Mcl-1 interaction, human | inhibition, % at 10 µM | 190,000 compounds, 0.1% hits | AID 1009 | Q07820 | Bead-based flow cytometry, Bim peptide-Mcl-1 binding; in the data active = inhibition above about 40%
Target sequence (Q07820 whole entry, looked up): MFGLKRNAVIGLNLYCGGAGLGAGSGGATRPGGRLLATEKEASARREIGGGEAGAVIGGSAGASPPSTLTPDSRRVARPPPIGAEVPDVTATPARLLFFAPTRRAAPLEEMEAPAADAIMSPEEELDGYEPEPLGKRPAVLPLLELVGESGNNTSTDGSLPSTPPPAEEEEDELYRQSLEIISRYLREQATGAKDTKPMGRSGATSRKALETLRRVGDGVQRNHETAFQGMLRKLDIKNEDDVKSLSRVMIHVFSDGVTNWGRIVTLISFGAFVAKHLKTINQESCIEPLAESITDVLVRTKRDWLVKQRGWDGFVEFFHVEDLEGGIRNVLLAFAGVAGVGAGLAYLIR
eIF4E-4G inh = blocks eIF4E binding to eIF4G; TR-FRET eIF4E-eIF4GI(517-606) binding, 2 h; inhibition, % at 21.7 µM; 220,000 compounds, 0.37% hits; AID 782;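 active = inhibition above about 30%, limit read from the data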
Mcl1-Bid inh = disrupts binding of human Mcl-1 to Bid peptide. Q07820. TR-FRET Mcl-1/Bid-Dy647 peptide binding, 1536-well. inhibition, % at 21.7 µM. 220,000 compounds, 0.97% hits. AID 1021;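 active = compounds that cut the binding signal by more than half at the single screening dose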;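 also: His-tagged Mcl-1 with europium anti-His antibody binding Bid BH3 peptide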
Hck Nef HTS = inhibitors of human Hck kinase activated by Nef; 220,000 compounds, 0.68% hits; Recombinant Hck-YEEI plus Nef, Z-Lyte FRET kinase assay; inhibition, % at 20 µM;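 active = Hck-Nef kinase inhibition above about 50%, limit read from the data; inactive = inhibition below that limit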
Mcl1 Noxa PPI = disrupts binding of human Mcl-1 to Noxa peptide; Q07820; TR-FRET Mcl-1/Noxa peptide binding, 2 h; inhibition, % at 21.7 µM; 220,000 compounds, 1.5% hits; AID 1022;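 active = compounds that cut the protein-peptide binding signal by more than 50% relative to plate controls in a single-dose test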;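 also: His-tagged Mcl-1 with rhodamine Noxa BH3 peptide and terbium anti-His antibody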
Numbers stand for hits; 0 = inactive; - = no result shown; + = active, no number; [ ] = remark or other dose.

SMILES	14-3-3 Bad PPI	Mcl-1 Bim block	eIF4E-4G inh	Mcl1-Bid inh	Hck Nef HTS	Mcl1 Noxa PPI
CC(=O)c1sc2nc(CSc3nncn3C)[nH]c(=O)c2c1C	0	0	0	54	0	0
CCCCc1n(CC(=O)c2ccc(Cl)cc2)c2ccccc2[n+]1C	0	0	0	0	0	0
CC(C)c1nc2oc3c(N(C)CCO)ncnc3c2c2c1CCC2	0	-	0	0	0	0
COc1cc(/C=N/NC(=O)c2cc(-c3ccco3)nc3ccccc23)cc(OC)c1O	0	-	0	0	0	82
COC(=O)c1cc2c(=O)n3ccccc3nc2n(C(C)C)c1=N	-	-	-	-	+	-
O=C(CSc1nc(-c2ccc(F)cc2)nc2ccc(F)cc12)Nc1cccc(C(=O)O)c1	0	0	0	0	0	0
COc1ccc(-n2nc3cc(C)c(N)c(Br)c3n2)cc1	0	0	0	0	0	89
CCOc1cc(CC(=O)N[C@@H](CC(C)C)c2ccccc2N2CCCCC2)ccc1C(=O)O	0	0	0	0	-	0
CC(=O)c1ccc(-n2c(CCC(=O)O)ccc2-c2cccs2)cc1	0	0	0	0	0	68.8
C=CCc1cc(Cl)ccc1OCCNCCCOC	0	0	0	0	0	0
Cc1ccc(S(=O)(=O)N(C(=O)c2ccncc2)c2ccc(OC(=O)c3ccncc3)c3ccccc23)c(C)c1	0	0	0	0	0	0
O=C(CSc1ccc2nnc(-c3ccc(F)cc3)n2n1)NCc1ccco1	0	0	0	0	0	62.4
CC1=CC2=NC(=O)/C(=C\c3cc(C)n(-c4cccc(Cl)c4)c3C)C(=N)N2O1	0	0	0	0	0	0
C=CCn1cc(C(C)=O)c(=O)[nH]c1=O	0	0	0	0	0	0
O=C(Nc1ccc(O)c2c(=O)cc(-c3cccc(Cl)c3)oc12)c1ccccc1Cl	0	-	0	0	0	0
COc1cc(/C=N/NC(=O)c2ccoc2C)cc(OC)c1O	0	0	0	0	0	57
CC(OC(=O)c1ccc2c(=O)n3c(nc2c1)CCCCC3)C(=O)Nc1ccc(Cl)cn1 (stereo unspecified)	0	0	0	0	0	0
O=C(CC1C(=O)NCCN1C(=S)Nc1ccccc1)Nc1ccc2c(c1)OCCO2 (stereo unspecified)	0	0	0	0	0	0
CCCCCCCCCC(=O)Nc1cccnc1	0	0	0	0	0	0
CN(C)c1ccc(NC(=O)CCn2c(=S)oc3ccccc32)cc1	0	0	0	0	0	68
O=C(Cc1cc(=O)oc2cc(O)ccc12)NCC1CCC(C(=O)O)CC1 (stereo unspecified)	0	0	0	0	62	0
CSc1ccccc1NC(=O)CN(C)CC(=O)Nc1c(F)cccc1F	0	0	0	0	0	0
CN1c2ccccc2N(C)C1(C)c1ccccc1	0	0	41.6[fluorescence artefact?]	0	0	79.8
Cc1cc(C2=NNC(=NC3CC3)SC2)c(C)n1Cc1ccco1	0	61	0	0	0	0
CC(=O)Nc1ccc(OCc2nnc(-c3ccc(Cl)cc3)o2)cc1	0	0	0	0	0	0
SMILES	14-3-3 Bad PPI	Mcl-1 Bim block	eIF4E-4G inh	Mcl1-Bid inh	Hck Nef HTS	Mcl1 Noxa PPI
Cc1cccc(NC(c2ccc(C)s2)c2ccc3ccc(C)nc3c2O)n1 (stereo unspecified)	0	0	0	0	0	67
Cc1occc1C(=O)N/N=C/c1ccc(N(C)C)cc1	0	-	0	74	0	0
Nc1cc2nn(-c3ccccc3)nc2cc1Cl	0	0	0	0	0	66
O=C(O)c1ccccc1NC(=S)NC(=O)c1sc2ccccc2c1Cl	0	0	0	0	0	57.8
Cc1onc(-c2c(Cl)cccc2Cl)c1C(=O)NC(=S)Nc1sc2c(c1C(N)=O)CCC(C)C2 (stereo unspecified)	0	0	0	0	0	0
CC1=NN(c2ccc(Br)cc2)C(=O)/C1=C/c1cccs1	-	0	-	-	0	-
Nc1nonc1N/N=C/c1c(O)ccc2ccccc12	0	0	0	0	0	51
Cc1ccc(SCCC(=O)NC2CC2)cc1	0	0	0	0	0	0
CCOc1ccc(/C=N/n2cc(-c3ccccc3)[nH]c2=S)cc1	0	0	0	0	0	53
CCN(c1ccccc1)S(=O)(=O)c1ccc(OC)c(NC(=O)Cn2cnc3c2c(=O)n(C)c(=O)n3C)c1	0	0	0	0	0	0
Cc1cc(Br)ccc1S(=O)(=O)n1ccnc1C	0	0	0	0	0	0

High-throughput results (PubChem)
